We go through five molecules from PubChem BioAssay.

Calls of active or inactive are those of the source.

Experiment [1] concerns the target Albumin (Bos taurus) (UniProt P02769). As to the kind of experiment: compounds binding labelled BSA control protein – biochemical, small-molecule microarray, Alexa647 label, 635/667 nm fluorescence, artefact control for SMM control protein annotation, profiling panel (AID 1118).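 Note: score merges 667 nm emission intensity and signal-to-noise per printed compound spot.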 The settings on record: BSA-A647 binding, fluorescence 635 nm, higher = more signal.
Experiment [2] is described as follows: probe aXIP binding to arrayed compounds – biochemical, NeuroSMM set, 635/667 nm fluorescence, primary screen (AID 1119).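 Note: probe is the protein aXip251-270 applied at 1 µg/mL to compound-printed slides; binding of probe to printed compounds measured as 667 nm fluorescence plus signal to noise.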 The settings on record: small-molecule microarray, higher = more signal, called active from +8 up or from −8 down.
The nature of experiment [3]: probe aNOTCH3 binding on compound microarray – biochemical, small-molecule microarray, 635/667 nm fluorescence, primary screen (AID 1120).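 Note: probe is a biotin-tagged antibody raised against NOTCH3 rather than NOTCH3 protein; score merges spot fluorescence near 667 nm with spot signal to noise.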 The settings on record: higher = more signal.
A short description of experiment [4]: probe aNOTCH2 binding on compound microarray – biochemical, small-molecule microarray, 635/667 nm fluorescence, primary screen (AID 1121).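 Note: score merges feature fluorescence read at 667 nm with its signal to noise.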 The settings on record: higher = more signal.
Experiment [5] has as its target Carbonic anhydrase 2 (Homo sapiens) (UniProt P00918). Put plainly: compounds binding carbonic anhydrase 2 – biochemical, small-molecule microarray, Alexa647-labelled CAII, profiling panel (AID 1122). The settings on record: CAII-A647 binding fluorescence, higher = more signal.
Experiment [6] is described as follows: COS7 lysate on small-molecule microarray, probe aHis, 635 nm (AID 1123).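 Note: z-score combines 667nm fluorescence intensity with signal-to-noise per printed compound spot.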 The settings on record: COS7 cell lysate, fluorescence, higher = more signal.
Experiment [7] in a line: probe aLAP1 signal on lysate-treated microarray – cell lysate, small-molecule microarray, COS7 lysate, primary screen (AID 1124).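 Note: lysate comes from COS7 cells expressing LAP1 and is applied at 0.3 µg/mL; score merges spot fluorescence near 667 nm with signal-to-noise over triplicate slides.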 As to conditions: probe aLAP1, fluorescence, higher = more signal.
Experiment [8] relates to Sam68 (KHDRBS1). As to the kind of experiment: compounds binding KHDRBS1 protein – biochemical, small-molecule microarray, 635 nm fluorescence, primary screen (AID 1125).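 Note: score merges 667 nm channel intensity with signal to noise over triplicate slides.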 The settings on record: higher = more signal.
Experiment [9] deals with Chordin-like protein 2 (CHRDL2). Put plainly: compounds binding chordin-like 2 – biochemical, small-molecule microarray, 635 nm fluorescence, primary screen (AID 1126).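 Note: printed compound slides probed with Chrdl2 protein at 4 µg/mL for 1 h at 4 C; score merges 667 nm emission intensity with signal to noise over three replicate slides.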 As to conditions: fluorescence 635 nm, higher = more signal.
The target in experiment [10] is Concanavalin-A (Canavalia ensiformis) (UniProt P02866). Put plainly: compounds binding concanavalin A lectin – biochemical, small-molecule microarray, Alexa647 label, 635 nm, artefact control for SMM control protein annotation, primary screen (AID 1127).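 Note: z combines 667 nm emission intensity with signal-to-noise across three replicate slides.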 The settings on record: ConA-A647 binding fluorescence, higher = more signal.
A short description of experiment [11]: compounds binding Alexa647 anti-His antibody – biochemical, small-molecule microarray, 635 nm fluorescence, artefact control for SMM control protein annotation, primary screen (AID 1128).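 Note: score merges feature fluorescence with signal-to-noise for each printed compound spot.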 The settings on record: higher = more signal.
Experiment [12] concerns Human papillomavirus type 1a E7 protein (residues 1-88). Put plainly: HPV1a E7 small-molecule binders, primary screen, biochemical, small-molecule microarray, residues 1-88, 635 nm (AID 1129). The settings on record: small-molecule microarray binding, fluorescence 635 nm; higher = more signal.
For experiment [13], the target named is Focal adhesion kinase 1 (Homo sapiens) (UniProt Q05397). As to the kind of experiment: PTK2 protein binding on printed compound slides – biochemical, small-molecule microarray, 635/667 nm fluorescence, BSA, DTT, primary screen (AID 1130).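 Note: composite of spot emission at 667 nm and signal to noise over triplicate slides.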 As to conditions: 635 nm fluorescence, higher = more signal.
The test system of experiment [14] is Fibrinogen (Alexa647-labelled). As to the kind of experiment: Alexa647-fibrinogen binding to printed small molecules – biochemical, small-molecule microarray, 635/667 nm fluorescence, artefact control for SMM control-protein annotation, profiling panel (AID 1131).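 Note: z-score merges 667 nm fluorescence with per-spot signal-to-noise over triplicate slides.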 The settings on record: fibrinogen-A647 binding fluorescence, higher = more signal.
Experiment [15] deals with Follistatin (Homo sapiens) (UniProt P19883). As to the kind of experiment: FST protein binding to printed compounds – biochemical, small-molecule microarray, 635/667 nm fluorescence, primary screen (AID 1132). As to conditions: 635 nm fluorescence, higher = more signal.
The target in experiment [16] is Fibroblast growth factor 2 (Homo sapiens) (UniProt P09038). Put plainly: basic fibroblast growth factor binding to printed compounds – biochemical, small-molecule microarray, 635/667 nm fluorescence, primary screen (AID 1133). The settings on record: FGF2, fluorescence 635/667, higher = more signal.
Experiment [17] is described as follows: JC-1 mitochondrial potential readout, lung cancer cells – cell-based, A549, JC-1 fluorescence, basal, 24 h, 100 nL, profiling panel (AID 1138).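 Note: A549 lung adenocarcinoma cells under basal conditions with no added stimulus; test concentration not given here.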 The settings on record: higher = more signal.
In experiment [18] the test system is Lefty1. As to the kind of experiment: Lefty1 protein binding to printed compounds – biochemical, small-molecule microarray, 635/667 nm fluorescence, primary screen (AID 1139). The settings on record: fluorescence 635/667, higher = more signal.
Experiment [19] deals with wheat germ agglutinin (Triticum aestivum), Alexa647-labelled. As to the kind of experiment: Alexa647-WGA lectin binding to printed small molecules – biochemical, small-molecule microarray, 635/667 nm fluorescence, artefact control for SMM control-protein annotation, profiling panel (AID 1140).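 Note: score merges 667 nm feature emission with signal to noise over triplicate slides.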 The settings on record: WGA-A647 binding, 635 nm fluorescence, higher = more signal.

The target of experiment [20] is Luciferin 4-monooxygenase (Photinus pyralis) (UniProt P08659). As to the kind of experiment: inhibition of purified Photinus pyralis luciferase – biochemical, luminescence, purified enzyme, 2006 set, primary screen (AID 1141).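 Note: cell-free assay with purified firefly luciferase at 100 ng per well in PBS; test concentration not given here.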 The settings on record: purified firefly luciferase, SteadyGlo luminescence, 30 min; higher = more signal, called active from +8 up or from −8 down.
Chain of Luciferin 4-monooxygenase (Photinus pyralis) (P08659 whole entry, looked up): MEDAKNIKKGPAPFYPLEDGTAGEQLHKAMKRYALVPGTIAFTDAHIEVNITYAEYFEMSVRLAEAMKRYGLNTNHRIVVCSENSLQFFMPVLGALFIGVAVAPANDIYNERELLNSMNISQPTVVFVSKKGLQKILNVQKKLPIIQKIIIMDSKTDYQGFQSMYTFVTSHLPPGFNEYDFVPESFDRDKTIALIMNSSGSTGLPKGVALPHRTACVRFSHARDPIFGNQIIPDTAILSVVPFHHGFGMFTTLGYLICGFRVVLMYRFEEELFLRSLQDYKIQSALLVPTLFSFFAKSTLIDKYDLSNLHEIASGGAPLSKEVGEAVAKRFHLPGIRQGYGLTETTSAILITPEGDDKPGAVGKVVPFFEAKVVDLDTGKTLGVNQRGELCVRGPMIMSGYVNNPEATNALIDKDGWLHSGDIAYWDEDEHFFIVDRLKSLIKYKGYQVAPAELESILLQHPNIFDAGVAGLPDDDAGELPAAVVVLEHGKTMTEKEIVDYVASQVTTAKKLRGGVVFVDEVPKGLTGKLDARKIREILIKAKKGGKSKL

Chain of Concanavalin-A (Canavalia ensiformis) (P02866 whole entry, looked up): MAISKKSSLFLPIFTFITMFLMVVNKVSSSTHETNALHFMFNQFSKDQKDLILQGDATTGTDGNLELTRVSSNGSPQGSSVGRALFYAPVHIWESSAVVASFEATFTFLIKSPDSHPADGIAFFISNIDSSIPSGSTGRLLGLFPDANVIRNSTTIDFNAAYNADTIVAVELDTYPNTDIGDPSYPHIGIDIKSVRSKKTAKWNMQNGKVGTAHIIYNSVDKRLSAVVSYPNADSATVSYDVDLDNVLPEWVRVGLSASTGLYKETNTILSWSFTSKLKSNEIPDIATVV
Chain of Fibroblast growth factor 2 (Homo sapiens) (P09038 whole entry, looked up): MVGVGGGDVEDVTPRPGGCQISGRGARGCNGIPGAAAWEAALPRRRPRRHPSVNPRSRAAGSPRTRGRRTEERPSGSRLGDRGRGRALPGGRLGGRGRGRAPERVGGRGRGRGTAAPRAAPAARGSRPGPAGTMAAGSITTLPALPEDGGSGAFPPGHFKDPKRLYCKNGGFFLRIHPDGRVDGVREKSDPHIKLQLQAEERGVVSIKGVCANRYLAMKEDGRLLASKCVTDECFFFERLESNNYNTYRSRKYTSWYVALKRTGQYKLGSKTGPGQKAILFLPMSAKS
Chain of Follistatin (Homo sapiens) (P19883 whole entry, looked up): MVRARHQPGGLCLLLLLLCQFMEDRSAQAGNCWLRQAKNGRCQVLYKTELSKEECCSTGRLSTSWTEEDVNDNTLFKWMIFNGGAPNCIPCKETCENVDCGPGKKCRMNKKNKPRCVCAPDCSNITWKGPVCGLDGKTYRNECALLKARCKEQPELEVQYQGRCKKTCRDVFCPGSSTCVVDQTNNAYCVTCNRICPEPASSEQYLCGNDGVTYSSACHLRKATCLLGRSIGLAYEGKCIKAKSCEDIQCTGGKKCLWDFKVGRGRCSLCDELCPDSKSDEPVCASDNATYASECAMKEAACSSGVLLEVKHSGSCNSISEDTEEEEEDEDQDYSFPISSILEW
Chain of Albumin (Bos taurus) (P02769 whole entry, looked up): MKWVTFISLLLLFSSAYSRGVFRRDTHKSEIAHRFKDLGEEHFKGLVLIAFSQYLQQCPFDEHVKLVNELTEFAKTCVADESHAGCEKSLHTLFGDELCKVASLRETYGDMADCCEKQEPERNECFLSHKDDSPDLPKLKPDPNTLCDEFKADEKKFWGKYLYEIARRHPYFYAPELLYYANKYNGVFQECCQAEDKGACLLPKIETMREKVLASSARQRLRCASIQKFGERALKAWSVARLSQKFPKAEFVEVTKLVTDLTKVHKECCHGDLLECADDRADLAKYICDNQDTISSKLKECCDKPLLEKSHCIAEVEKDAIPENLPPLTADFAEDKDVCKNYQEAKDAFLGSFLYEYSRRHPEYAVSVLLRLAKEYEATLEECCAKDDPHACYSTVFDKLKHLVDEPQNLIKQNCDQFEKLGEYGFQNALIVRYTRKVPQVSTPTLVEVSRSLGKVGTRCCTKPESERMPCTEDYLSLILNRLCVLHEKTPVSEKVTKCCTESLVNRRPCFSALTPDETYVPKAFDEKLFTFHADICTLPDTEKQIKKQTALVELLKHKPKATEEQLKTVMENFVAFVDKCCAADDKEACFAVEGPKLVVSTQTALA
Chain of Focal adhesion kinase 1 (Homo sapiens) (Q05397 whole entry, looked up): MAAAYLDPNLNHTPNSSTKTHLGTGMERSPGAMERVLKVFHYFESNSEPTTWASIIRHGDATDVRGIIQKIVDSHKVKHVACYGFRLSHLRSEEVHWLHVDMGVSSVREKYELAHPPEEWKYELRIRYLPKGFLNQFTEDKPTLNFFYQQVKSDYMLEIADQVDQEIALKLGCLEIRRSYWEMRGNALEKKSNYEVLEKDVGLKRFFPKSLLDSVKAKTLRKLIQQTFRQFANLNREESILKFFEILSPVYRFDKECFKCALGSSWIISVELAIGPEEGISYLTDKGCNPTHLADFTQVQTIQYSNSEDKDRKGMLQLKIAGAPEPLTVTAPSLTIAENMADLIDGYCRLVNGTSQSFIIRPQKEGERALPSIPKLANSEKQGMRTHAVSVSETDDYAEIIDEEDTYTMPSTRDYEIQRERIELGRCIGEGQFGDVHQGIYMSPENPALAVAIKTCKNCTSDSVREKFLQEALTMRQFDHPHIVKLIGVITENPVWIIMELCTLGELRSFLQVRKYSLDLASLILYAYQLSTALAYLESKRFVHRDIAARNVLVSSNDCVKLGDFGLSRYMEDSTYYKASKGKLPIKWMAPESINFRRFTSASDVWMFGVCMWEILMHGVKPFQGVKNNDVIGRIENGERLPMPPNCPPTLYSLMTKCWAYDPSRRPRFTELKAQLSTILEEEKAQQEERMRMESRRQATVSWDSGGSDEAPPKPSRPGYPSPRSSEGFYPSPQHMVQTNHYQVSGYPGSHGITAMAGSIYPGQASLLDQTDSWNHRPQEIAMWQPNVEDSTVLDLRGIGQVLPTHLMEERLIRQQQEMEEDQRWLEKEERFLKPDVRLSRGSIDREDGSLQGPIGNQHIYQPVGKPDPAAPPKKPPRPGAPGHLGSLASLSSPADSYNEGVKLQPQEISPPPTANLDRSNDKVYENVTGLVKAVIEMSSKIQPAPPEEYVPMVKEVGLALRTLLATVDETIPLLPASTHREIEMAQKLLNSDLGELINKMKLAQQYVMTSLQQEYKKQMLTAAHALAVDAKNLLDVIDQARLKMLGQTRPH

Turning to `[N-]=[N+]=NCc1ccccc1[C@H]1OC(c2ccc(OCCCO)cc2)=N[C@@]1(Cc1ccccc1N=[N+]=[N-])C(=O)O`, the composite z-score in experiment [1] is 0.892; in [3] it was 0.297; in [4] it was 0.0889; in experiment [5], 0.63; in experiment [6], 1.43; in [7] it was 0.455. Also, the composite z-score was found to be 1.33 in experiment [8]; 0.0332 in experiment [9]; 1.14 in [10]; 2.02 in experiment [11]; 1.2 in experiment [12]; 1.03 in experiment [13]. Further, the composite z-score in experiment [14] is 0.899; in [15], 1.21; in [16], 0.134; in experiment [18], 0.0929; in experiment [19], 1.23. Further, in experiment [2], the composite Z-score was 0.59 (inactive). Further, the values for the z-score in experiment [17] and in [20] were -0.0184 and -4.21 (inactive), respectively.

For the molecule `O=C1O[C@H](c2ccccc2)[C@H](c2ccccc2)N2[C@H]1[C@@H](C(=O)O)[C@]1(C(=O)Nc3ccccc31)[C@H]2c1ccc(OCCO)cc1`, the composite z-score turned out to be 1.03 in [1]; 0.0576 in experiment [3]; 0.024 in [4]; 0.749 in experiment [5]; 1.79 in experiment [6]; 0.59 in [7]. Also, the composite z-score is 1.16 in experiment [8]; -0.192 in experiment [9]; 0.864 in experiment [10]; 1.26 in [11]; 0.823 in experiment [12]; -0.0003 in experiment [13]. Moreover, the composite z-score in experiment [14] was 0.438; in experiment [15], 0.496; in [16], 0.293; in experiment [18] it was -0.193; in experiment [19], 0.677. Also, in [2], the composite Z-score was -0.617 (inactive). Also, the z-score in experiment [17] is 0.209; in experiment [20] it was -1.01 (inactive).

For the molecule `C[N+](C)(C)CCCC[C@@H]1NC(=O)[C@H]2C[C@@H](C(=O)O)[C@@H](c3ccc(O)cc3)N2C1=O`, the composite z-score was -0.804 in experiment [1]; -0.165 in experiment [3]; -0.104 in experiment [4]; 0.704 in [5]; 1.4 in [6]; 0.606 in [7]. Also, the composite z-score was 0.744 in experiment [8]; 0.616 in experiment [9]; 0.905 in experiment [10]; 1.04 in experiment [11]; 0.123 in experiment [12]; -0.216 in [13]. Besides, the composite z-score in [14] is -0.223; in experiment [15], 0.864; in experiment [16], 0.948; in [18], 0.155; in [19] it was -0.185. Also, the composite Z-score in experiment [2] was -0.55 (inactive). Moreover, the values for the z-score in experiment [17] and in [20] were 1.49 and -1.93 (inactive), respectively.

As to `CCCCC(=C=CC[C@@H](O)c1ccc(OCCO)cc1)CCO`, the composite z-score in [1] is 0.543; in [3], -0.0947; in [4], -0.12; in [5] it was 0.755; in [6], 1.46; in experiment [7] it was 0.145. Moreover, the composite z-score in [8] was 0.118; in [9], -0.346; in [10], -0.321; in [11], 1.83; in experiment [12], 0.407; in experiment [13], 0.814. Further, the composite z-score turned out to be 0.0258 in [14]; 0.66 in experiment [15]; 0.329 in experiment [16]; 0.452 in [18]; 1.16 in experiment [19]. For the same molecule, in experiment [2], the composite Z-score was 0.742 (inactive). Further, the z-score in experiment [17] is 1.57; in experiment [20], -1.91 (inactive).

For `[N-]=[N+]=Nc1ccccc1C[C@@]1(C(=O)NCc2ccccc2)N=C(c2ccc(OCCCO)cc2)O[C@@H]1c1ccccc1`, the composite z-score in experiment [1] worked out at 0.747; in experiment [3], 0.446; in experiment [4] it was 0.309; in experiment [5], 0.645; in experiment [6], 1.99; in [7], 0.692. Moreover, the composite z-score in experiment [8] was 1.3; in [9], 0.621; in experiment [10] it was 0.775; in [11] it was 1.58; in experiment [12], 1.22; in [13] it was -0.255. Besides, the composite z-score in experiment [14] was 0.695; in experiment [15], 1.47; in experiment [16], 0.992; in [18], -0.0651; in experiment [19], 0.626. Also, the composite Z-score in [2] was 0.157 (inactive). The z-score in experiment [17] is 0.945; in [20], -1.39 (inactive).
